Source: PubChem BioAssay (NCATS)
Activity calls are given as the source filed them. Calls come from the whole dose curve.

Assay: qHTS drug screen for cell cycle checkpoint inhibitors in PARPi-resistant BRCA-mutant ovarian cancer cell lines. (AID 1963452)
Conditions: PEO1/OlaR viability, CellTiter-Glo luminescence, 96 h; for Z-AUC: stronger effect = lower value
Method in brief: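 PEO1, PEO4 and PEO1/OlaR ovarian cancer cells, 600 per well, exposed 96 h at 37C to a dilution series. Viability read by CellTiter-Glo luminescence, normalized to DMSO and empty wells; activity summarized as Z-AUC.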

[1] = measured here: PEO1 parental Z-AUC
Potency is the fitted concentration of half-maximal effect.

SMILES | Z-AUC | Z-AUC [1] | Z-AUC (measured here: PEO4 Z-AUC) | Potency
NS(=O)(=O)c1cc2c(cc1Cl)NC(C(Cl)Cl)NS2(=O)=O (configuration not stated) | 0.208 (inactive) | 0.729 | 0.959 | 
CCCN[C@H]1CCc2nc(N)sc2C1 | -0.0876 (inactive) | -1.06 | -0.574 | 
NC1(c2ccc(-c3nc4ccn5c(=O)[nH]nc5c4cc3-c3ccccc3)cc2)CCC1 | 0.493 (inactive) | 0.0138 | -0.184 | 
NC(=O)c1ccc2[nH]ccc2c1 | -0.236 (inactive) | -0.451 | -0.798 | 
CNNCc1ccc(C(=O)NC(C)C)cc1 | 1.13 (inactive) | 0.747 | 1.05 | 
COc1cc([C@@H]2c3cc4c(cc3[C@H](O)[C@H]3COC(=O)[C@H]23)OCO4)cc(OC)c1OC |  | -1.81 | -1.94 | 0.0174 µM (active)
O=C(O)CSCC(=O)NC1CCSC1=O (configuration not stated) | -0.00872 (inactive) | 0.644 | 0.13 | 
C1CCC(C(CC2CCCCN2)C2CCCCC2)CC1 (configuration not stated) | -0.764 (inactive) | -0.095 | -0.0366 | 
CC1=CC(=O)c2ccccc2C1=O | 0.899 (inactive) | 0.394 | 0.252 | 
CC(C)(C)NC(=O)[C@H]1CC[C@H]2[C@@H]3CC[C@H]4NC(=O)C=C[C@]4(C)[C@H]3CC[C@]12C | 1.47 (inactive) | 1.04 | 1.46 | 
Cc1nnc(C(=O)NC(C)(C)c2nc(C(=O)NCc3ccc(F)cc3)c(O)c(=O)n2C)o1 | -0.384 (inactive) | -0.195 | -0.396 | 
COc1c(N2CCNC(C)C2)c(F)cc2c(=O)c(C(=O)O)cn(C3CC3)c12 (configuration not stated) | 0.833 (inactive) | 0.836 | 0.282 | 
CCCCc1oc2ccc(NS(C)(=O)=O)cc2c1C(=O)c1ccc(OCCCN(CCCC)CCCC)cc1 | 0.47 (inactive) | -0.173 | -0.237 | 
C[C@@H]1CN(c2c(F)c(N)c3c(=O)c(C(=O)O)cn(C4CC4)c3c2F)C[C@H](C)N1 | 1.35 (inactive) | 1.39 | 1.15 | 
CC(C)(Sc1cc(C(C)(C)C)c(O)c(C(C)(C)C)c1)Sc1cc(C(C)(C)C)c(O)c(C(C)(C)C)c1 | 0.926 (inactive) | 1.36 | 1.09 | 
CCN[C@H]1C[C@H](C)S(=O)(=O)c2sc(S(N)(=O)=O)cc21 | 1.11 (inactive) | 0.588 | 0.622 | 
C[C@@H](CN1CC(=O)NC(=O)C1)N1CC(=O)NC(=O)C1 | 1.24 (inactive) | 1.43 | 0.873 | 

SMILES | Z-AUC | Z-AUC [1] | Z-AUC (measured here: PEO4 Z-AUC) | Potency
CCCc1cc(C(N)=S)ccn1 | 1.52 (inactive) | 1.53 | 1.99 | 
CCOC(=O)[C@H](CCc1ccccc1)N[C@H]1CCc2ccccc2N(CC(=O)O)C1=O | -0.332 (inactive) | -0.731 | -0.74 | 
CC(C)NCC(O)c1ccc(NS(C)(=O)=O)cc1 (configuration not stated) | -0.911 (inactive) | 1.13 | 0.42 | 
Nc1nc(F)nc2c1ncn2[C@@H]1O[C@H](CO)[C@@H](O)[C@@H]1O | 0.0458 (inactive) | 0.0902 | 0.704 | 
C#CCN[C@@H]1CCc2ccccc21 | -0.484 (inactive) | -0.355 | -0.739 | 
Cc1c(-c2ccc(O)cc2)n(Cc2ccc(OCCN3CCCCCC3)cc2)c2ccc(O)cc12 | 1.04 (inactive) | 0.798 | 0.376 | 
CCOCC(O)COc1ccc(NC(=O)CC[S+](C)C)cc1 (configuration not stated) | 0.72 (inactive) | 0.893 | 1.15 | 
Oc1c(Cl)cc(Cl)c2cccnc12 | 0.201 (inactive) | -0.0999 | -0.27 | 
CCC(C)(C)c1ccc(CC(C)CN2C[C@@H](C)O[C@@H](C)C2)cc1 (some centres not stated) | 0.498 (inactive) | 0.321 | 0.288 | 
OC(Cn1cncn1)(Cn1cncn1)c1ccc(F)cc1F | -0.0807 (inactive) | 0.99 | 1.12 | 
CC[C@H](C)C(=O)O[C@H]1C[C@@H](C)C=C2C=C[C@H](C)[C@H](CC[C@@H]3C[C@@H](O)CC(=O)O3)[C@H]21 | 1 (inactive) | 1.47 | 1.3 | 
Cc1oc(=O)oc1CN1CCN(c2cc3c(cc2F)c(=O)c(C(=O)O)c2n3C(C)S2)CC1 (configuration not stated) | -0.572 (inactive) | -0.35 | -0.652 | 
CC(C)Cn1cnc2c(N)nc3ccccc3c21 | -0.974 (inactive) | -0.536 | -1.36 | 
CC(C)OC(=O)C(C(=O)OC(C)C)=C1SC=CS1 | 1.21 (inactive) | 0.837 | 1.06 | 
NC(N)=NC(N)=NCCc1ccccc1 | 1.13 (inactive) | 0.288 | 0.483 | 
CC1=NN(c2ccccc2)C(=O)C1 | 0.285 (inactive) | 0.838 | 1.05 | 
NC(=O)c1cccnc1 | 1.48 (inactive) | 1.33 | 1.21 | 
